# The sample as a whole holds a higher share of hits than the screen did.
# KDM5B inhibitor: inhibitors of human KDM5B histone demethylase; Q9UGL1; AID 1347165; Potency, µM (series often up to 57.7 µM), most hits filed as inhibitors; KDM5B demethylase, FDH-coupled NADH fluorescence (FDH is formaldehyde dehydrogenase); 220,000 compounds, 2.6% hits; active = well fitted inhibition curve with a large enough effect; also: 0% is about no effect; nearly all actives have a fitted effect of over 70% in size
#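 KDM5BΔAP (200 nM final) in 50 mM HEPES pH 7.5, 0.01% Tween-20 was preincubated 10 min at RT with compound over a concentration range. Substrate mix (H3K4me3 12.5 µM, α-KG 25 µM, Fe²⁺, ascorbate, NAD⁺, FDH) was added, and NADH fluorescence change over 30 min gave dose-response curves.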
# Starred values were filed as active, the others as inactive; i = inactive. Potency is read from the fitted curve at half-maximal effect.
SMILES,KDM5B inhibitor
CCCOc1nc2ccccc2nc1N1CCC(C(N)=O)CC1,i
CCOc1cc(-c2nccn2CCNc2cccnc2)ccc1O,i
O=C(C1CCCCC1)N1CCC2(CC1)NCc1ccccc1NC2=O,i
Cc1ccccc1-c1cccc(CCOc2cnc3c(ccn3CC(=O)O)c2)c1,40µM*
CCCC(C)C(=O)Nc1nnc(Cc2ccc(OC)c(OC)c2)s1 (stereo unspecified),i
COc1cccc(/C=C/c2nc(C#N)c(N(C)C)o2)c1,i
COc1cc(/C=N/OCc2cccc3ccccc23)ccc1OCc1ccc(Cl)cc1,i
Cc1noc2c(NCCN(C)C)cc(-c3cccc(C(F)(F)F)c3)nc12,i
O=C(NCc1cccn1Cc1ccccc1)NC12CC3CC(CC(C3)C1)C2,i
CN(C)c1ccc2ncc(Nc3ccc(Oc4ccccc4)cc3)n2n1,i
O=C(CCN1CCN(c2ccccn2)CC1)Nc1ccc(F)c(F)c1,i
CN(C)CCNC(=O)c1ccc2c(c1)C1(CCCN(CC3CC3)C1)CN2C (stereo unspecified),35µM*
CC1CCN(C(CNC(=O)c2cc3ccccc3oc2=O)c2cccs2)CC1 (stereo unspecified),i
COCC(=O)N(C1CCOCC1)C1CCN(C(=O)c2cc(F)ccc2F)CC1,i
O=C(NC1CC1)c1cccn2nccc12,35µM*
COc1ccc(CN2Cc3[nH]cnc3C[C@H]2c2nc(-c3ccncc3)no2)cc1,28µM*
CC(NC(=O)c1cccnc1N(C)C)c1ccc(F)cc1 (stereo unspecified),i
CCOC(=O)C1CCN(C(=O)c2cc3cc(OCC)ccc3n2C)CC1,i
O=C(/C=C/c1ccccc1)N(Cc1ccc2[nH]ccc2c1)C1CC1,i
Cc1cccc(CN2CCCC3(Cc4ccccc4CNC3=O)C2)n1 (stereo unspecified),i
CCOC(=O)c1cc(S(=O)(=O)N(C)CC(=O)Nc2ccc(F)c(Cl)c2)cn1C,i
CN1CCCN(S(=O)(=O)c2ccc(C(F)(F)F)cc2)c2ccccc21,14µM*
O=C(Cc1c[nH]c2ccccc12)N1CCc2c(nc(-c3ccc(F)cc3)[nH]c2=O)C1,i
CCO[C@H]1CN(C(=O)c2cnn(Cc3ccccc3)c2)C[C@@H]1O,i
O=C(NCc1nnc2c(-c3nc(C4CC4)no3)cccn12)c1cc(Cl)ccc1F,28µM*
SMILES,KDM5B inhibitor
Cc1cc(C(F)(F)F)nn1CC(=O)Nc1c(F)cc(F)cc1Br,i
Oc1ccccc1CN1CCNc2cc(Nc3ccccc3)ncc2C1,i
CC(=O)N1N=C(c2ccco2)CC1c1ccc2nccnc2c1 (stereo unspecified),i
CCCCNc1nc(-c2ccc(NS(C)(=O)=O)cc2)cs1,i
COc1cc(C(=O)Nc2ccc3oc(C)nc3c2)ccc1C,i
O=C(COC(=O)C12CC3CC(CC(Cl)(C3)C1)C2)NC(=O)c1cccc([N+](=O)[O-])c1,i
CCOC(=O)c1cnc2ccc(OC)cc2c1Nc1ccc(C(C)=O)cc1,i
CC(C)CNC(=O)c1ccc2c(c1)N(S(=O)(=O)c1ccccc1F)CC2,i
CCCCCCCOc1ccc(C(=O)Oc2ccc(C(C)=O)cc2)cc1,i
CC(=O)N1CCc2nc3sc(C(=O)Nc4cccc(F)c4)c(N)c3c(C(F)(F)F)c2C1,i
COc1ccc(N2CC(c3noc(-c4cc(C)cc(C)c4)n3)CC2=O)cc1OC (stereo unspecified),i
CC12CC3(C)CC(N)(C1)CC(C(=O)O)(C2)C3,i
O=C(Cc1cccs1)N1CCN(c2cc(C(F)(F)F)ncn2)CC1,i
N#CCCn1c(SCC(=O)Nc2ccc(-c3ccccc3)cc2)nc2ccccc21,i
COc1ccc(C2CCCN2C(=O)Cn2cccnc2=O)cc1 (stereo unspecified),i
Cc1cc(OCC(=O)Nc2ccc3c(c2)OCCO3)c2c(C)cc(=O)oc2c1,i
O=C(c1ccc2cc[nH]c2c1)N1CCCC(c2nn[nH]n2)C1 (stereo unspecified),22µM*
CCCCNC(=O)Cc1csc2nc(C)c(-c3cc(C)n(-c4cc(Cl)ccc4C)n3)c(=O)n12,25µM*
Cc1ccc(NC(=O)CCC2CCN(S(=O)(=O)c3ccccc3C)CC2)cc1F,i
CC(C)NC(=O)N[C@H]1CCN2C(=O)c3cc(Br)ccc3NC(=O)[C@@H]2C1,i
Clc1cnccc1CN1CCNc2cnc(Oc3ccccc3)cc2C1,i
COc1ccc(C)cc1NC(=O)CNC(=O)NOCc1ccccc1,i
Cc1noc(C)c1-c1ccc2c(n1)CN(Cc1ccc(F)cc1)C(=O)CO2,i
COC[C@@H]1CN(c2ncccn2)C[C@H]1C(=O)NCc1c(C)n[nH]c1C,28µM*
Cc1ccc2c(C(=O)NC3CCN(C)CC3)cc(NC(=O)C3CCC3)cc2n1,22µM*
SMILES,KDM5B inhibitor
CCCOc1ccc(-c2nonc2NC(=O)Cc2ccc(OC)cc2)cc1,i
Fc1ccccc1-c1noc(-c2nc(C3CC3)no2)n1,i
O=C(c1nnc(CNCc2cccc(F)c2)n1-c1cccnc1)N1CCC[C@@H]1C(c1ccccc1)c1ccccc1,i
Cc1cccc(CNC(=O)c2c(C)noc2-c2cccs2)c1,28µM*
CCC(=O)N1CCc2c(sc3ncnc(NCc4ccccc4)c23)C1,32µM*
CC(C)(C)C(=O)NC1CCCc2ccccc21 (stereo unspecified),i
Cn1cc(-c2cccc(OC(F)(F)F)c2)c2nc(CN3CCNC(=O)C3)cn2c1=O,i
CN1CCN(Cc2ccc(Nc3cnc4ccc(N5CCOCC5)nn34)cc2)CC1,i
COc1ncccc1-c1cc(-c2c(C)noc2C)cc2c1C(=O)N(C)C2=O,i
O=C(Cc1ccc(Cl)cc1)NC1CCN(c2cc(-c3cccs3)[nH]n2)C1 (stereo unspecified),8.9µM*
COc1cccc(-c2nc3ccccc3c(=O)n2NC(=O)c2ccc(Cl)c(Cl)c2)c1,i
CC1(COc2cccnc2)COc2ccc(C(=O)NCCOc3ccccc3)cc2N1 (stereo unspecified),32µM*
C=CCN(Cc1ccc(OC)cc1)C(=O)c1cc(=O)c2ccccc2o1,i
COc1ccc(OC)c(C(=O)CC2(O)C(=O)N(C)c3ccc(Br)cc32)c1 (stereo unspecified),i
CC(C)(C)CC(=O)N[C@H]1C[C@H]2C(=O)Nc3ccc(-c4ccsc4)cc3C(=O)N2C1,i
CCOC(=O)NC(C)c1ccc(OC)cc1 (stereo unspecified),i
Cc1cc(C(=O)NCC(C)C)c2c(C3CCCN3)noc2n1 (stereo unspecified),i
Fc1ccc(-c2nc(COc3ccc(Br)cc3)co2)cc1,i
COc1ccc(C(=O)NCCONC(=O)c2ccc(OC)cc2)cc1,i
CS(=O)(=O)c1ccc(NC(=O)COc2ccccc2C(N)=O)cc1,i
CCCOc1ccc(NC(=O)COc2ccc(C)c(C)c2)c2cccnc12,i
CCOC(=O)CNC(=O)c1ccccc1OCC,i
N#Cc1ccc(CN2CCc3nc(C(=O)Nc4cccc(C(F)(F)F)c4)oc3CC2)cc1,22µM*
CCOc1ccc(NC(=O)NC2CCN(c3ncccn3)CC2)cc1,i
CCn1nc(C(=O)Nc2cc(OC)c(OC)c(OC)c2)c2ccccc2c1=O,i
